Measurements published in article PMC12820563, “FoxP3 forms a head-to-head dimer in vivo and stabilizes its multimerization on adjacent microsatellites”.
The full ranking holds about 16,000 sequences; the median of “rpm ratio (pull-down/input)” is about 0.5, and the highest 2% start at about 5.5. The entries come from a sample that favours the highest values as a whole.

These sequences were tested against T1, MBP-FoxP3dN (Mus musculus, UniProt Q99JB6 188-423) (assay: PD-seq (MBP pull-down with sequencing); 20 mM Tris-HCl pH 7.5, 100 mM NaCl, 1.5 mM MgCl2, 0.4 uM protein, 0.1 uM dsDNA library, 30 min, room temperature, amylose pull-down; high values mean tight binding). Details: protein: recombinant; tags: His6-MBP; chain copies: 2; dsDNA, one strand shown.
T1 sequence: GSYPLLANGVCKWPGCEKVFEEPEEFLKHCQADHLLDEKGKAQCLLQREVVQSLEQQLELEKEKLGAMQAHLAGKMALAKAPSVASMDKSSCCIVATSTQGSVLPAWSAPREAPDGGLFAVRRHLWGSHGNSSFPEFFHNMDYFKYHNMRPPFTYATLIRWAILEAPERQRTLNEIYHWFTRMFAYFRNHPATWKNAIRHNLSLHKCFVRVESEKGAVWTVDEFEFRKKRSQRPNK
Summary of the method: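 Binding is reads-per-million enrichment of pull-down over input, with replicates pooled. It comes from 30 min room-temperature incubation in Tris pH 7.5 buffer with NaCl and MgCl2 of 0.4 µM His6-MBP-tagged, N-terminally truncated mouse FoxP3 or FoxP1 fragment from E. coli with 0.1 µM Klenow-filled degenerate double-stranded DNA library, followed by amylose resin capture, three washes and Illumina sequencing of the released DNA.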

Sequence	binding signal
GATGATTGTTCTCCCAGCTGATGAATTGTATCGGTCGAGTAAACAAATTTTCCTAATCTTTCTGTTCAAGCGCCATCTAC	0.882 RPM ratio (pull-down/input)
GATGATTGTTCTCCCAGCTGATGAATTTTTCGTGTCGAGTAAACAAATTTTCCTAATCTTTCTGTTCAAGCGCCATCTAC	0.363 RPM ratio (pull-down/input)
GATGATTGTTCTCCCAGCTGATGAATTTGAGCACTCGAGTAAACAAATTTTCCTAATCTTTCTGTTCAAGCGCCATCTAC	0.481 RPM ratio (pull-down/input)
GATGATTGTTCTCCCAGCTGATGAATTCTGTATTTCGAGTAAACAAATTTTCCTAATCTTTCTGTTCAAGCGCCATCTAC	4.09 RPM ratio (pull-down/input)
GATGATTGTTCTCCCAGCTGATGAATTTAGTAAATCGAGTAAACAAATTTTCCTAATCTTTCTGTTCAAGCGCCATCTAC	0.439 RPM ratio (pull-down/input)
GATGATTGTTCTCCCAGCTGATGAATTAAGTCCGTCGAGTAAACAAATTTTCCTAATCTTTCTGTTCAAGCGCCATCTAC	0.307 RPM ratio (pull-down/input)
GATGATTGTTCTCCCAGCTGATGAATTAGCTGGCTCGAGTAAACAAATTTTCCTAATCTTTCTGTTCAAGCGCCATCTAC	0.476 RPM ratio (pull-down/input)
GATGATTGTTCTCCCAGCTGATGAATTGCGTTTTTCGAGTAAACAAATTTTCCTAATCTTTCTGTTCAAGCGCCATCTAC	2.11 RPM ratio (pull-down/input)
GATGATTGTTCTCCCAGCTGATGAATTTGTGGTGTCGAGTAAACAAATTTTCCTAATCTTTCTGTTCAAGCGCCATCTAC	6.2 RPM ratio (pull-down/input)
GATGATTGTTCTCCCAGCTGATGAATTAGTTTGCTCGAGTAAACAAATTTTCCTAATCTTTCTGTTCAAGCGCCATCTAC	5.59 RPM ratio (pull-down/input)
GATGATTGTTCTCCCAGCTGATGAATTTGTTCTCTCGAGTAAACAAATTTTCCTAATCTTTCTGTTCAAGCGCCATCTAC	2.14 RPM ratio (pull-down/input)
GATGATTGTTCTCCCAGCTGATGAATTTAGGGTATCGAGTAAACAAATTTTCCTAATCTTTCTGTTCAAGCGCCATCTAC	1.02 RPM ratio (pull-down/input)
GATGATTGTTCTCCCAGCTGATGAATTTGTTTCCTCGAGTAAACAAATTTTCCTAATCTTTCTGTTCAAGCGCCATCTAC	5.92 RPM ratio (pull-down/input)
GATGATTGTTCTCCCAGCTGATGAATTGTAATTGTCGAGTAAACAAATTTTCCTAATCTTTCTGTTCAAGCGCCATCTAC	2.31 RPM ratio (pull-down/input)
GATGATTGTTCTCCCAGCTGATGAATTCTGTTAGTCGAGTAAACAAATTTTCCTAATCTTTCTGTTCAAGCGCCATCTAC	5.31 RPM ratio (pull-down/input)
GATGATTGTTCTCCCAGCTGATGAATTAGATAGCTCGAGTAAACAAATTTTCCTAATCTTTCTGTTCAAGCGCCATCTAC	0.537 RPM ratio (pull-down/input)
GATGATTGTTCTCCCAGCTGATGAATTCAGTAGATCGAGTAAACAAATTTTCCTAATCTTTCTGTTCAAGCGCCATCTAC	0.408 RPM ratio (pull-down/input)
GATGATTGTTCTCCCAGCTGATGAATTGTTAACTTCGAGTAAACAAATTTTCCTAATCTTTCTGTTCAAGCGCCATCTAC	0.587 RPM ratio (pull-down/input)
GATGATTGTTCTCCCAGCTGATGAATTCAAGTGTTCGAGTAAACAAATTTTCCTAATCTTTCTGTTCAAGCGCCATCTAC	0.65 RPM ratio (pull-down/input)

Sequence	binding signal
GATGATTGTTCTCCCAGCTGATGAATTGTTATTATCGAGTAAACAAATTTTCCTAATCTTTCTGTTCAAGCGCCATCTAC	5.54 RPM ratio (pull-down/input)
GATGATTGTTCTCCCAGCTGATGAATTTTTTACATCGAGTAAACAAATTTTCCTAATCTTTCTGTTCAAGCGCCATCTAC	0.25 RPM ratio (pull-down/input)
GATGATTGTTCTCCCAGCTGATGAATTCGTATCGTCGAGTAAACAAATTTTCCTAATCTTTCTGTTCAAGCGCCATCTAC	1.53 RPM ratio (pull-down/input)
GATGATTGTTCTCCCAGCTGATGAATTTATTCTTTCGAGTAAACAAATTTTCCTAATCTTTCTGTTCAAGCGCCATCTAC	0.542 RPM ratio (pull-down/input)
GATGATTGTTCTCCCAGCTGATGAATTGTAATACTCGAGTAAACAAATTTTCCTAATCTTTCTGTTCAAGCGCCATCTAC	0.756 RPM ratio (pull-down/input)
GATGATTGTTCTCCCAGCTGATGAATTCAGCAAATCGAGTAAACAAATTTTCCTAATCTTTCTGTTCAAGCGCCATCTAC	0.539 RPM ratio (pull-down/input)
GATGATTGTTCTCCCAGCTGATGAATTAGTTTTCTCGAGTAAACAAATTTTCCTAATCTTTCTGTTCAAGCGCCATCTAC	4.62 RPM ratio (pull-down/input)
GATGATTGTTCTCCCAGCTGATGAATTTTGTATTTCGAGTAAACAAATTTTCCTAATCTTTCTGTTCAAGCGCCATCTAC	5.33 RPM ratio (pull-down/input)
GATGATTGTTCTCCCAGCTGATGAATTCGAGTTTTCGAGTAAACAAATTTTCCTAATCTTTCTGTTCAAGCGCCATCTAC	0.651 RPM ratio (pull-down/input)
GATGATTGTTCTCCCAGCTGATGAATTTTGTTGATCGAGTAAACAAATTTTCCTAATCTTTCTGTTCAAGCGCCATCTAC	7.34 RPM ratio (pull-down/input)
GATGATTGTTCTCCCAGCTGATGAATTCGGCCATTCGAGTAAACAAATTTTCCTAATCTTTCTGTTCAAGCGCCATCTAC	3.92 RPM ratio (pull-down/input)
GATGATTGTTCTCCCAGCTGATGAATTCTGGCCATCGAGTAAACAAATTTTCCTAATCTTTCTGTTCAAGCGCCATCTAC	1.12 RPM ratio (pull-down/input)
GATGATTGTTCTCCCAGCTGATGAATTGCGAATCTCGAGTAAACAAATTTTCCTAATCTTTCTGTTCAAGCGCCATCTAC	2.16 RPM ratio (pull-down/input)
GATGATTGTTCTCCCAGCTGATGAATTTTTCGCCTCGAGTAAACAAATTTTCCTAATCTTTCTGTTCAAGCGCCATCTAC	0.467 RPM ratio (pull-down/input)
GATGATTGTTCTCCCAGCTGATGAATTTAGCAGCTCGAGTAAACAAATTTTCCTAATCTTTCTGTTCAAGCGCCATCTAC	1.72 RPM ratio (pull-down/input)
GATGATTGTTCTCCCAGCTGATGAATTGTTGTCCTCGAGTAAACAAATTTTCCTAATCTTTCTGTTCAAGCGCCATCTAC	5.63 RPM ratio (pull-down/input)
GATGATTGTTCTCCCAGCTGATGAATTGAGCAGCTCGAGTAAACAAATTTTCCTAATCTTTCTGTTCAAGCGCCATCTAC	1.12 RPM ratio (pull-down/input)
GATGATTGTTCTCCCAGCTGATGAATTGTGTCCCTCGAGTAAACAAATTTTCCTAATCTTTCTGTTCAAGCGCCATCTAC	2.1 RPM ratio (pull-down/input)
GATGATTGTTCTCCCAGCTGATGAATTTTTTGTATCGAGTAAACAAATTTTCCTAATCTTTCTGTTCAAGCGCCATCTAC	0.521 RPM ratio (pull-down/input)

Sequence	binding signal
GATGATTGTTCTCCCAGCTGATGAATTTTTTTTTTCGAGTAAACAAATTTTCCTAATCTTTCTGTTCAAGCGCCATCTAC	0.217 RPM ratio (pull-down/input)
GATGATTGTTCTCCCAGCTGATGAATTCAATTGGTCGAGTAAACAAATTTTCCTAATCTTTCTGTTCAAGCGCCATCTAC	2.04 RPM ratio (pull-down/input)
GATGATTGTTCTCCCAGCTGATGAATTGCCCCCTTCGAGTAAACAAATTTTCCTAATCTTTCTGTTCAAGCGCCATCTAC	0.413 RPM ratio (pull-down/input)
GATGATTGTTCTCCCAGCTGATGAATTTGTAATCTCGAGTAAACAAATTTTCCTAATCTTTCTGTTCAAGCGCCATCTAC	3.82 RPM ratio (pull-down/input)
GATGATTGTTCTCCCAGCTGATGAATTGCTGATGTCGAGTAAACAAATTTTCCTAATCTTTCTGTTCAAGCGCCATCTAC	0.843 RPM ratio (pull-down/input)
GATGATTGTTCTCCCAGCTGATGAATTTGTCGTGTCGAGTAAACAAATTTTCCTAATCTTTCTGTTCAAGCGCCATCTAC	5.6 RPM ratio (pull-down/input)
GATGATTGTTCTCCCAGCTGATGAATTGTGCGTCTCGAGTAAACAAATTTTCCTAATCTTTCTGTTCAAGCGCCATCTAC	6.12 RPM ratio (pull-down/input)
GATGATTGTTCTCCCAGCTGATGAATTAGTTAGTTCGAGTAAACAAATTTTCCTAATCTTTCTGTTCAAGCGCCATCTAC	4.22 RPM ratio (pull-down/input)
GATGATTGTTCTCCCAGCTGATGAATTTATATTATCGAGTAAACAAATTTTCCTAATCTTTCTGTTCAAGCGCCATCTAC	1.6 RPM ratio (pull-down/input)
GATGATTGTTCTCCCAGCTGATGAATTGAATCCTTCGAGTAAACAAATTTTCCTAATCTTTCTGTTCAAGCGCCATCTAC	0.33 RPM ratio (pull-down/input)
GATGATTGTTCTCCCAGCTGATGAATTCTTCTGCTCGAGTAAACAAATTTTCCTAATCTTTCTGTTCAAGCGCCATCTAC	0.236 RPM ratio (pull-down/input)
GATGATTGTTCTCCCAGCTGATGAATTTATACCTTCGAGTAAACAAATTTTCCTAATCTTTCTGTTCAAGCGCCATCTAC	0.85 RPM ratio (pull-down/input)
GATGATTGTTCTCCCAGCTGATGAATTCCTCCGTTCGAGTAAACAAATTTTCCTAATCTTTCTGTTCAAGCGCCATCTAC	0.255 RPM ratio (pull-down/input)
GATGATTGTTCTCCCAGCTGATGAATTGGGACTGTCGAGTAAACAAATTTTCCTAATCTTTCTGTTCAAGCGCCATCTAC	0.673 RPM ratio (pull-down/input)
GATGATTGTTCTCCCAGCTGATGAATTCTACGCATCGAGTAAACAAATTTTCCTAATCTTTCTGTTCAAGCGCCATCTAC	0.854 RPM ratio (pull-down/input)
GATGATTGTTCTCCCAGCTGATGAATTAAATACATCGAGTAAACAAATTTTCCTAATCTTTCTGTTCAAGCGCCATCTAC	0.687 RPM ratio (pull-down/input)
GATGATTGTTCTCCCAGCTGATGAATTTTGTTGTTCGAGTAAACAAATTTTCCTAATCTTTCTGTTCAAGCGCCATCTAC	8.13 RPM ratio (pull-down/input)
GATGATTGTTCTCCCAGCTGATGAATTGTGGCTGTCGAGTAAACAAATTTTCCTAATCTTTCTGTTCAAGCGCCATCTAC	1.13 RPM ratio (pull-down/input)
GATGATTGTTCTCCCAGCTGATGAATTGCAAGCGTCGAGTAAACAAATTTTCCTAATCTTTCTGTTCAAGCGCCATCTAC	0.974 RPM ratio (pull-down/input)
